dFosB act: mouse delta FosB homodimer activation. activation, % at 25 µM. 340,000 tested, 0.99% active. AID 493131. purified delta FosB, TAMRA-CDK5 oligo fluorescence polarization; percent of positive-control signal above neutral wells;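 active = mean activation above about 17%, with every replicate also reaching it, limit read from the data, passing the limit was not always enough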
EBNA-1 inhibitor: blocks EBNA-1 binding to DNA; 300,000 tested, 0.34% active; EBNA-1 DNA binding, fluorescence polarization; inhibition, % at 14.8 µM; in the data active = inhibition above about 28%
TPT1 inh: blocks Candida albicans tRNA 2'-phosphotransferase. AID 1962. recombinant caTPT1, FP RNA substrate dephosphorylation. 300,000 tested, 0.81% active. inhibition, % at 5 µM;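 active = inhibition above the mean of all tested compounds plus 3 SD, set per screening campaign, cut at about 24% in these data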
ZTA counter: counter-screen for EBNA-1 inhibitors: inhibitors of Epstein-Barr virus ZTA. P03206. ZTA-DNA binding, fluorescence polarization. inhibition, % at 11 µM. 320,000 tested, 0.15% active. AID 2234; in the data active = inhibition above about 33%
Rpn11 block: blocks the human proteasome subunit Rpn11; 360,000 tested, 0.59% active; human 26S proteasome, Ub4-pepOG fluorescence polarization; 20S core pre-blocked with epoxomicin; AID 588493; O00487; inhibition, % at 20 µM;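 active = inhibition at 20 µM, scaled to each plate's controls, above about 33%, limit read from the data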
NR3A LBD binder: modulators (binders) of human NR3A ligand-binding domain; NR3A LBD differential scanning fluorimetry, Tm shift; 0% = protein alone, 100% = glycine-bound protein; Tm shift relative to glycine control, % at 25 µM; 340,000 tested, 2.5% active; AID 1259313;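 active = melting temperature shift of at least 10% of the positive control shift, at one fixed dose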
caTPT1 confirm: confirmation of Candida albicans TPT1 inhibitors. shares compounds with TPT1 inh. recombinant caTPT1, fluorescence polarization, RNase T1 coupled. inhibition, % at 5 µM. 2,400 tested, 74% active;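 active = inhibition above the primary screen limit, the mean inhibition of all tested compounds plus 3 SD, cut at about 25% in these data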
RNase T1 inh: counter-screen for TPT1 inhibitors: inhibitors of Aspergillus oryzae RNase T1. shares compounds with TPT1 inh. RNase T1 cleavage, fluorescence polarization, 1536-well. inhibition, % at 5 µM. 2,400 tested, 83% active. AID 2153;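 active = inhibition above the solvent-only control well mean plus 3 SD, limit set per screening run, cut at about 23% in these data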;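 also: inhibitors block cleavage so intact labeled substrate keeps polarization high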
Rpn11 confirm: Rpn11 inhibition confirmation, single concentration; shares compounds with Rpn11 block; purified human 26S proteasome, Ub4-pepOG fluorescence polarization; proteasome pretreated with epoxomicin; inhibition, % at 20 µM; 1,900 tested, 29% active
MMP-2 inh: MMP-2 (human) inhibition counter-screen; shares compounds with Rpn11 block; recombinant MMP-2, FRET peptide cleavage fluorescence; inhibition, % at 20 µM; 1,900 tested, 4% active;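 also: human MMP-2 activated beforehand with APMA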
Thrombin FP: blocks bovine thrombin, flagging nonselective RPN11 hits; 1,900 tested, 13% active; shares compounds with Rpn11 block; bovine thrombin cleavage of Ub4-pepOG, fluorescence polarization; inhibition, % at 20 µM;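 active = mean inhibition at least 40% at 20 µM, or signal 3 deviations below plate average, so some actives read negative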
Target sequence (P00735 whole entry, looked up): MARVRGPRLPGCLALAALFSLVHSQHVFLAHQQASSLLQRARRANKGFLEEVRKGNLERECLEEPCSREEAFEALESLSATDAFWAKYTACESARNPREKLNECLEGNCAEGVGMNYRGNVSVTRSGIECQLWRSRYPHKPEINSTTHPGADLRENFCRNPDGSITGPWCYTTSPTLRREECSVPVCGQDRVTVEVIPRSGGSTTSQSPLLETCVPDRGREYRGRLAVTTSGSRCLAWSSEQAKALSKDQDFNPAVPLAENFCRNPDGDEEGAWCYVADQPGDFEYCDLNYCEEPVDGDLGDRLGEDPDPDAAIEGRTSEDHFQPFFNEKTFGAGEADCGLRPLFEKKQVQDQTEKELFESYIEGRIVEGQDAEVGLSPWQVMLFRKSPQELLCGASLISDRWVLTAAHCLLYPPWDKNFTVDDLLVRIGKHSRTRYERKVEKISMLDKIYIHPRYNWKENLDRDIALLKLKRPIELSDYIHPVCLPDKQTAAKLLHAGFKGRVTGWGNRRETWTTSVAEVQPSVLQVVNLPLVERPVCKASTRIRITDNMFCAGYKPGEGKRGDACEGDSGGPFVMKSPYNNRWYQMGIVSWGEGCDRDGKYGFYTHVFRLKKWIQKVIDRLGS
Each line names hits and unclear results; the compound was inactive in the other large screens (follow-up assays come after a bar, where shown). Shown are actives, neighbours in structure and some others; about 4.5% of the full set was active somewhere. Rule as the data show it, unless noted: active = inhibition above about 40%; inactive = the rest.

COc1cc(/C=C2/C(=O)N(c3cccc(Br)c3)N=C2C)cc(OC)c1O	TPT1 inh 69.9, Rpn11 block 78.2, NR3A LBD binder 14.7 | caTPT1 confirm 86.4 | RNase T1 inh 90.6 | Rpn11 confirm 80.2 | MMP-2 inh inactive | Thrombin FP 59.9
CCCSc1nnc(NC(=O)c2sc3nc(-c4cccs4)ccc3c2N)s1	TPT1 inh 66.3, Rpn11 block 76.4 | caTPT1 confirm inactive | RNase T1 inh 27.5 | Rpn11 confirm 61.4 | MMP-2 inh inactive | Thrombin FP inactive
O=C(COC(=O)c1ccc(O)cc1)Nc1ccc(S(=O)(=O)N2CCCC2)cc1	none (no result: EBNA-1 inhibitor, TPT1 inh, ZTA counter)
COc1ccc2c(c1)C(=O)N(Cc1ccccc1)C(=O)C2(C)C	none
CC(C)CN1CCN(Cc2cccc3cccnc23)CC1CCO (stereo unspecified)	none
Cc1nc(CCNC(=O)C2CCC(=O)N(Cc3cccc(F)c3)C2)sc1C (stereo unspecified)	none
CCOC(=O)C1=C(C)N=c2s/c(=C\c3ccc(OCC(=O)O)c(OC)c3)c(=O)n2C1c1ccc(OC)cc1 (stereo unspecified)	TPT1 inh 25.4, Rpn11 block 40.7 | caTPT1 confirm 43.7 | RNase T1 inh 53.4 | Rpn11 confirm inactive | MMP-2 inh inactive | Thrombin FP inactive
Nc1nc(SCC(=O)NCc2ccccc2Cl)[nH]c(=O)c1NC(=O)c1ccccc1F	none
COc1ccccc1C(=O)N/C(=C\c1cn(C)c2ccccc12)C(=O)N1CCCC1	none
Nc1nc(-c2ccc(Br)cc2)cs1	none
CCOC(=O)Cc1csc(NC(=O)c2sc3nc4ccc(C)cc4cc3c2N)n1	TPT1 inh 25.6, Rpn11 block 60.8 | caTPT1 confirm 51.3 | RNase T1 inh 62.1 | Rpn11 confirm 76.7 | MMP-2 inh inactive | Thrombin FP 40.6
CC(O)(c1cccnc1)c1nc(-c2ccc3ccccc3c2)cs1 (stereo unspecified)	none (no result: dFosB act, EBNA-1 inhibitor, TPT1 inh, ZTA counter, NR3A LBD binder)
COCCN=c1scc(-c2cc(OC)c(OC)c(OC)c2)n1/N=C/c1c(C)[nH]c2ccccc12	TPT1 inh 44.2, Rpn11 block 112.1 | caTPT1 confirm 59.8 | RNase T1 inh 70.6 | Rpn11 confirm 56.1 | MMP-2 inh inactive | Thrombin FP inactive
CCc1nnc(NC(=O)c2sc3nc4cc(C)ccc4cc3c2N)s1	TPT1 inh 26.9, Rpn11 block 71.1, NR3A LBD binder 20.0 | caTPT1 confirm 28.5 | RNase T1 inh 41.1 | Rpn11 confirm inactive | MMP-2 inh inactive | Thrombin FP inactive
O=C(Nc1ccccc1)c1cccc(N2C(=O)C3C4C=CC(C4)C3C2=O)c1 (stereo unspecified)	none
COc1ccc2cc(CN(CC3CCCO3)S(=O)(=O)c3ccccc3)c(=O)[nH]c2c1 (stereo unspecified)	none
CCOC1=C/C(=C/c2c(N)n3nc(S(=O)(=O)CC)sc3nc2=O)C=CC1=O	TPT1 inh 28.0, Rpn11 block 73.7 | caTPT1 confirm 56.3 | RNase T1 inh 58.6 | Rpn11 confirm 65.0 | MMP-2 inh inactive | Thrombin FP 46.2
CCN(Cc1ccccc1)C(=O)COC(=O)Cn1cnc2ccccc21	none
CN1/C(=C/C=C(/C#N)C(N)=O)C(C)(C)c2ccccc21	TPT1 inh 86.9, Rpn11 block 43.2 | caTPT1 confirm 68.1 | RNase T1 inh 82.2 | Rpn11 confirm inactive | MMP-2 inh inactive | Thrombin FP inactive
CNC(=O)c1sc(N2N=C3/C(=C/c4ccccc4)CCCC3C2c2ccccc2)nc1C (stereo unspecified)	TPT1 inh 28.0, Rpn11 block 44.1 | caTPT1 confirm 44.0 | RNase T1 inh 52.5 | Rpn11 confirm inactive | MMP-2 inh inactive | Thrombin FP inactive
C(=C\c1ccco1)/C1=NN(c2ccccc2)C(c2ccco2)C1 (stereo unspecified)	TPT1 inh 53.4, Rpn11 block 72.0 | caTPT1 confirm 38.2 | RNase T1 inh 46.6 | Rpn11 confirm 70.2 | MMP-2 inh inactive | Thrombin FP 54.7
O=C(Nc1nc(-c2ccccc2)ns1)c1ccncc1	none
COc1cc(SC#N)ccc1N=Cc1c(C)[nH]n(-c2ccc(C)c(C)c2)c1=O	TPT1 inh 30.4, Rpn11 block 44.0 | caTPT1 confirm 62.5 | RNase T1 inh 67.4 | Rpn11 confirm inactive | MMP-2 inh inactive | Thrombin FP inactive
O=C(Nc1nc2c(s1)CN(Cc1ccccc1)CC2)c1c(F)cccc1F	TPT1 inh 24.4, Rpn11 block 46.1 | caTPT1 confirm 36.8 | RNase T1 inh 48.8 | Rpn11 confirm inactive | MMP-2 inh inactive | Thrombin FP inactive
Cc1cccc(Nc2ccncc2S(N)(=O)=O)c1	none (no result: dFosB act)
Cc1sc2nc(CSC(C)C(=O)Nc3ccc(C#N)cc3)[nH]c(=O)c2c1C (stereo unspecified)	TPT1 inh 28.7, Rpn11 block 45.5 | caTPT1 confirm 37.6 | RNase T1 inh 49.3 | Rpn11 confirm inactive | MMP-2 inh inactive | Thrombin FP inactive
COC(=O)C1=C(C)N=c2s/c(=C/c3ccoc3)c(=O)n2C1c1ccccc1 (stereo unspecified)	TPT1 inh 58.1, Rpn11 block 107.4 | caTPT1 confirm 61.3 | RNase T1 inh 72.7 | Rpn11 confirm 47.9 | MMP-2 inh inactive | Thrombin FP 47.4
Cc1sc2nc(CSCC(=O)Nc3ccccc3C#N)[nH]c(=O)c2c1C	TPT1 inh 36.9, Rpn11 block 49.2 | caTPT1 confirm 47.1 | RNase T1 inh 60.8 | Rpn11 confirm 45.8 | MMP-2 inh inactive | Thrombin FP inactive
CCCCCC/C(C)=C1/SC(=S)NC1=O	TPT1 inh 51.2, Rpn11 block 47.6 | caTPT1 confirm inactive | RNase T1 inh inactive | Rpn11 confirm inactive | MMP-2 inh inactive | Thrombin FP inactive
CN(C)S(=O)(=O)c1cccc(-c2nn(-c3ccccc3)cc2/C=C2\SC(=S)NC2=O)c1	TPT1 inh 74.7, Rpn11 block 86.5, NR3A LBD binder 11.2 | caTPT1 confirm inactive | RNase T1 inh 32.9 | Rpn11 confirm inactive | MMP-2 inh inactive | Thrombin FP inactive

Screening data (PubChem)
